The test has as its target Muscarinic acetylcholine receptor M4 (Homo sapiens) (UniProt P08173). The experiment in a line: off-target M4 muscarinic calcium response – cell-based, CHO-K1 hM4/Gqi5, Fluo-4 calcium flux, ACh EC20, counter-screen for M5 NAM project (AID 743105).

The structures appear in SMILES notation. The source made the active and inactive calls. No rule for the calls is given here.

Muscarinic acetylcholine receptor M4 (Homo sapiens), sequence (P08173 whole entry, looked up): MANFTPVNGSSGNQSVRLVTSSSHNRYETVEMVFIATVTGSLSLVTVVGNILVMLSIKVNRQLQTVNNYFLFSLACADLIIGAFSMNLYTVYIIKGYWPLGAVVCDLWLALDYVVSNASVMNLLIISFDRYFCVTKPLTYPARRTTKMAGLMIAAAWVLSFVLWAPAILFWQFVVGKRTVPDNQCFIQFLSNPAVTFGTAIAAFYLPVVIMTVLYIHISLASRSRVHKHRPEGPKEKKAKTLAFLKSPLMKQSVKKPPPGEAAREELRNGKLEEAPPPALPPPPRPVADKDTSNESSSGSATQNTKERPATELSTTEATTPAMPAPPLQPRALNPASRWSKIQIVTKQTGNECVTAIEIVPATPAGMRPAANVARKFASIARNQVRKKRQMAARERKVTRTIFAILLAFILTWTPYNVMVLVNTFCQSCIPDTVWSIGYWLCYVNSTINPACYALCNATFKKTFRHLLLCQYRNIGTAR

Consider `O=C(c1cc(F)cc(F)c1)N1CCN2C(=O)c3ccccc3C12c1ccc(Cl)cc1` (stereo not given), for which the outcome was inactive.

As for `O=C(c1ccc(F)c(F)c1)N1CCN2C(=O)c3ccccc3C12c1ccc(Cl)cc1` (stereo not given), the result was inactive.

On to `O=C(c1ccc(F)c(F)c1)N1CCN2C(=O)c3ccccc3[C@@]12c1ccc(Cl)cc1`, for which the outcome was inactive.

For `O=C(c1ccc(F)c(F)c1)N1CCN2C(=O)c3ccccc3C12c1ccccc1` (stereo not given), the result was inactive.

As to `O=C(c1ccc(F)cc1)N1CCN2C(=O)c3ccccc3C12c1ccccc1` (stereo not given), the outcome was inactive.

The values above are taken from PubChem BioAssay AID743105 (Vanderbilt Specialized Chemistry Center, 2013).
